# Reference: PubChem BioAssay (NCI)
# Compounds without any hit were thinned out: in the full panel of roughly 83,000, 20% have a hit.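 Plates (96-well) were seeded with cells, treated with compound at one concentration, and incubated for 48 hours before percent growth was determined.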 Unmarked numbers belong to inactive results. Activity calls are given as the source filed them. How the source made its calls: active means growth percent below 10; inactive means the rest.
# Columns and labels:
# Assay in all cases: NCI-60 one-dose screen, 48 h (100 = growth as untreated, 0 = no growth, -100 = all killed)
# Details in all cases: 10 µM unless noted
# [1] = tested on: NCI-H226 lung
# [2] = tested on: NCI-H322M lung
# [3] = tested on: HOP-62 NSCLC
# [4] = tested on: NCI-H460 lung
# [5] = tested on: HOP-92 NSCLC
# [6] = tested on: NCI-H522 lung
# [7] = tested on: A549/ATCC NSCLC
# [8] = tested on: 786-0 renal
# [9] = tested on: COLO 205 colon
# [10] = tested on: DU-145 prostate
Structure (SMILES),growth [1],growth [2],growth [3],growth [4],growth [5],growth [6],growth [7],growth [8],growth [9],growth [10]
N[C@@H](Cc1cn(-c2ccnc3ccccc23)nn1)C(=O)O,109%,102%,95.1%,112%,101%,101%,101%,104%,112%,110%
Nc1cc(-c2c[nH]c3ccc(F)cc23)nc2cc(-c3c[nH]c4ccc(F)cc34)nn12,97.4%,94.1%,101%,32.2%,83.5%,90.3%,79.5%,66.3%,118%,72.7%
COc1cc(-c2nc3ccc(-c4nnc(SCC(=O)Nc5ccc(C(=O)/C=C/c6ccc(Cl)cc6)cc5)o4)cc3[nH]2)cc(OC)c1OC,91.7%,96.2%,101%,105%,82.2%,92.6%,101%,90.8%,108%,104%
Cn1ccnc1C(=O)/C=C/c1ccc(NC(=O)Nc2ccc(F)cc2)cc1,63.3%,49.5%,31%,7.07% (active),78.2%,14.7%,36.4%,27.3%,49.5%,35.1%
CC(=O)c1ccc(Nc2nc(SC(C)C)nc(-c3ccccc3)c2C#N)cc1,123%,98.7%,92.7%,101%,70.2%,86.8%,93.5%,84.7%,114%,91.2%
COc1cc(/C=C/C(=O)c2ccc(Cl)cc2)ccc1Oc1nc(NCCO)nc(N2CCOCC2)n1,96.5%,95.8%,92.7%,106%,102%,96.8%,103%,101%,116%,107%
Nc1nc(N)c2c(n1)NC(c1ccc(C(F)(F)F)cc1)CC(c1ccc(Nc3nc(NCCO)nc(Nc4ccc(Cl)cc4)n3)cc1)=N2 (stereo not given),-40.7% (active),-61% (active),71.7%,-69% (active),-65.6% (active),-80.1% (active),-66.2% (active),-90.2% (active),5.02% (active),-93.1% (active)
Fc1ccc(-c2cc3nc(C(Cl)Cl)nc(-c4ccccc4)n3n2)cc1,85.7%,-33.9% (active),-36.9% (active),-69.1% (active),-27.7% (active),42.4%,-45.6% (active),5.34% (active),-72.5% (active),-33.8% (active)
C=CCSc1ccc2c(c1)C(N1CCNCC1)=Nc1ccccc1O2,87.4% [8.25 µM],85.6% [8.25 µM],84.7% [8.25 µM],85.7% [8.25 µM],34.2% [8.25 µM],74% [8.25 µM],71.7% [8.25 µM],60.4% [8.25 µM],7.69% [8.25 µM] (active),90.8% [8.25 µM]
CN(C)CCCOc1c2ccccc2nc2c1oc1ccc(Cl)cc12,-6.99% (active),-9.94% (active),14.2%,4.37% (active),3.66% (active),-57.1% (active),-2.75% (active),7.33% (active),-24.5% (active),-1.68% (active)
C#C[C@]1(O)CC[C@H]2[C@@H]3CC=C4c5sc(Nc6ccc(Cl)cn6)nc5CC[C@]4(C)[C@H]3CC[C@@]21C,77.1%,82.3%,34.8%,28.3%,59.5%,67.7%,50.3%,-78.8% (active),88.8%,63.4%
O=C(CSc1nccc(=O)[nH]1)Nc1ccc(-c2nc3ccccc3[nH]2)cc1,105%,98.2%,94.3%,110%,103%,104%,110%,101%,113%,106%
O=C1Nc2ccc(Cl)cc2/C1=C/c1ccc(OCC(=O)c2ccc(Br)cc2)cc1,78.7%,84.7%,68.4%,94.7%,72%,95.9%,102%,103%,98.5%,103%
CC1=C(C)C(=O)C(Nc2cccc(C(F)(F)F)c2)=C(Cl)C1=O,90.9%,101%,91%,94.9%,48.9%,17.7%,96.8%,102%,102%,99.7%
COc1ccc([C@@H]2c3[nH]c4ccccc4c3CC3C(=O)N(C4CCN(Cc5c(F)cccc5F)CC4)CC(=O)N32)c(OC)c1 (stereo not given in full),57% [5.26 µM],83.4% [5.26 µM],54.8% [5.26 µM],65.7% [5.26 µM],18.8% [5.26 µM],67.6% [5.26 µM],50% [5.26 µM],-35.9% [5.26 µM] (active),58.3% [5.26 µM],70.7% [5.26 µM]
NC(=O)c1cc(-c2ccc3ncnc(N4CCc5cc(F)c(Cl)cc54)c3c2)cnc1N,9.39% (active),-3.06% (active),27.9%,20%,15.8%,19.1%,16.9%,12.8%,54.8%,14.3%
CCOc1ccc2nc(NC(=O)c3ccc(C(F)(F)F)cc3)sc2c1,107%,107%,118%,101%,139%,94.4%,101%,99.6%,117%,105%
CC(C)(C)Nc1nc2c(OCCc3ccccc3)cccn2c1-c1cccc(F)c1,-7.74% (active),20.1%,-33.2% (active),-11% (active),-27% (active),-0.543% (active),12.3%,5.13% (active),-75% (active),22.7%
O=[N+]([O-])c1ccc(O)c2ncccc12,48.7%,39.1%,19.1%,10.3%,40.1%,21.2%,27%,42.4%,46.5%,43.3%
COc1ccc(-c2csc(N/N=C/c3c(-c4ccc(S(C)(=O)=O)cc4)nc4ccccn34)n2)cc1,115%,106%,121%,109%,99.9%,104%,105%,82.7%,120%,113%
COc1cc(/C=C/C(=O)c2cc(OC)c(OC)c(OC)c2)ccc1OCc1ccccc1,48.6%,45.5%,40.8%,22.4%,58.4%,49.3%,38.8%,40.1%,93.4%,27.2%
Cc1nc(-c2cc3ccccc3oc2=O)ccc1C(=O)/C=C/c1ccccn1,88.7%,86.3%,103%,41.1%,80.3%,58.6%,66.5%,6.4% (active),94.7%,47.3%
C/C(=C(/c1ccc(Cl)cc1)c1ccc(OCCN)cc1)c1ccc(C)cc1,112%,103%,103%,100%,87.2%,99.4%,97.7%,102%,114%,106%
N[C@@H](Cc1cn(-c2c3ccccc3nc3ccccc23)nn1)C(=O)O,103%,98.3%,96.6%,111%,108%,105%,102%,105%,109%,105%
